# Source: PubChem BioAssay (National Center for Advancing Translational Sciences (NCATS))
# Pf growth 48h: P. falciparum growth inhibition at 48 hours (one generation) | Potency, µM (doses to about 28.7 µM), for the others: at the highest dose activity change, negative = inhibition, actives largely listed as inhibitors | 5.9% of 310,000 active | AID 504832 | P. falciparum luciferase growth in erythrocytes, 48 h; further: potency means the concentration at half of the fitted maximal effect
#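 Read-out is firefly luciferase luminescence from an integrated reporter in P. falciparum, so falling signal marks reduced parasite growth. Infected erythrocytes were at 2% hematocrit and 0.1% parasitemia (final) in Albumax-supplemented RPMI 1640.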
# MARV entry inh: blocks Marburg virus binding to or entry into cells | Marburg virus pseudotyped entry inhibition, cell reporter | Potency, µM (highest dose often 37.8 µM), for inactives: at the top dose activity change, negative = inhibition, actives largely listed as inhibitors | 1.8% of 300,000 active; calls by dose curve; tested in HEK293 cells; further: potency means the concentration at half of the fitted maximal effect
# Pf growth 96h: P. falciparum growth inhibition at 96 hour, primary screen for plastid delayed-death inhibitors; Potency, µM (doses to about 28.7 µM), for the others: at the top dose activity change, negative = inhibition, usual class: inhibitors; 6.9% of 320,000 active; P. falciparum luciferase reporter growth, 96 h; further: potency means the concentration at half of the fitted maximal effect
#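 Luminescence readout: decreased luciferase signal marks inhibited growth of reporter-expressing P. falciparum in infected red cells (2% hematocrit, 0.05% parasitemia final), exposed to compound two generations (96 h, 37 C, 5% CO2).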
# HCMV antiviral: inhibitors of human cytomegalovirus; HFF cells, HCMV-luciferase reporter, 72 h; active compounds read low; activity change, negative = inhibition, % at 57.5 µM; 4.5% of 410,000 active; in the data active means activity change below about -60%; inconclusive means no clear call, values can overlap the other calls; inactive means above about -39%
#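 Cell-based, HFFs, 1000 cells/well, 16 h 37C; cpds in DMSO + HCMV-luc, MOI 1 PFU/cell; 72 h 37C; OneGlo luminescence after 5 min RT; norm. to buffer vs Salinomycin 10uM.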
# LASV entry inh: Lassa virus entry inhibition. Lassa virus pseudotype entry inhibition, cell reporter. 1.2% of 300,000 active. Potency, µM (series often up to 37.9 µM), without a hit: at the top dose activity change, negative = inhibition, actives largely listed as inhibitors; calls by dose curve; tested in HEK293 cells; further: potency means the concentration at half of the fitted maximal effect; nearly all actives have a fitted effect of over 50% in size
# HCV inhibitor: HCV inhibition; Huh7.5.1 HCVcc-Cre infection, luciferase reporter, 44 h; Potency, µM (series often up to 41.8 µM), for inactives: at the highest dose activity change, negative = inhibition, most hits filed as inhibitors; 3.4% of 340,000 active; further: potency means the concentration at half of the fitted maximal effect
#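 1,000 cells/well; 4 h culture; + compound; + HCVcc-Cre (~0.5 moi); 44 h; luciferase substrate, RT 15 min; read 15 sec.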
# Numbers without * were called inactive; ? = inconclusive; . = no result shown; ! = not active in a repeat; [ ] = another dose, or the depositor's remark. Only some compounds are listed: those with a hit (about 14% of all), similar ones and a draw of the others. Unless noted, the call rests on the fitted dose curve; in most records, active means well fitted inhibition curve with a large enough effect; inconclusive means small, poorly fitted or top-dose-only effect, or another doubt; inactive means no such curve, though single readings can be large or run the other way. On the % scale 0 is the no-effect control and ±100 the full control effect.
SMILES,Pf growth 48h,MARV entry inh,Pf growth 96h,HCMV antiviral,LASV entry inh,HCV inhibitor
O=[N+]([O-])c1ccc(N2CCCC(C(F)(F)F)C2)c2ccncc12 (configuration not stated),13µM*,?,?,-12,?,10µM*
Cc1cc2c(cc1C)CSC(c1ccc(O)cc1)SC2,72%,-1%,1%,-15,?,1%
OC(Cc1ccccc1)c1ncc(-c2ccc(Cl)cc2)[nH]1 (configuration not stated),.,.,.,17,.,.
O=C(Nc1nc(-c2cccc(Br)c2)cs1)Oc1ccccc1,111%,18%,128%,21,?,-14%
CCCCC(=O)NC(c1cccc([N+](=O)[O-])c1)c1ccc2cccnc2c1O (configuration not stated),.,.,.,-103*,.,?
NC(=Nc1ccc(N)cc1)C(N)=Nc1ccc(N)cc1,32%,?,?,-65*,26%[46.1 µM],12%
CCN(CC)CCCNC(=O)c1cn(CC)c2ccc(S(=O)(=O)N3CCc4ccccc4C3)cc2c1=O,-16%,?,?,?,4%[46.1 µM],?
O=C(NC1=NCCCCC1)c1cccc2ccccc12,11%,-4%[46.1 µM],20%,-20,?,17%
COC(=O)C1=CN(c2ccc(F)cc2)C(N)=C(C#N)C1c1ccccc1 (configuration not stated),.,.,.,16,.,.
COCCn1c(-c2ccc(NC(C)=O)cc2)nc2c1c(=O)[nH]c(=O)n2CC(C)C,-14%,0%,-6%,-4,?,10%
O=C(N/N=C/c1ccsc1)c1ccc2ccccc2n1,0%,?,6%,-67*,-18%[46.1 µM],-1%
CCc1nn2c(=O)cc(COc3ccc(/C=C(\C#N)C(=O)Nc4ccc(F)cc4)cc3OC)nc2s1,.,1%[46.1 µM],.,2,-3%[46.1 µM],.
Clc1ccc(-n2ncc3c(NCC4CCCO4)ncnc32)cc1 (configuration not stated),164%,-14%,146%,47,-11%,?
Cc1cc(C(=O)Nc2cnn(Cc3ccc(Cl)cc3Cl)c2)no1,4.1µM*,13%,86%,-10,?,-8%
COc1ccccc1NC(=O)Cn1nnc(C(=O)NCc2ccc3c(c2)OCO3)c1N,-22%,15%[46.1 µM],4%,-69*!,-3%[46.1 µM],-24%
CN1/C(=C\C=C2/SC(=S)NC2=O)C(C)(C)c2ccccc21,?,.,?,-93*,.,?
CCOC(=O)N1CCN(C(=O)CNC(=O)c2ccc(Cl)cc2Cl)CC1,?,.,?,-32,.,-3%
CC(C)NC(=O)NC(=O)CSc1nnc(COc2ccccc2Cl)o1,4%,-1%[46.1 µM],0%,-13,5%,7%
CC(=O)Nc1ccc(NC(=O)CCc2c(C)noc2C)cc1,?,3%,3%,-19,1%,?
CC(C)(C)C(=O)Nc1nc2cc3c(cc2s1)OCO3,135%,.,170%,-73*,.,?
Cc1ccc(Cn2ncc3c(NCCN(C)C)ncnc32)cc1,27%,.,0%,-40,.,8%
COc1cc(C(=O)NC(=S)Nc2ccc3c(c2)C(=O)N(C)C3=O)cc(OC)c1OC,47%,10%,6%,13,19%,10µM*
CCc1ccc(OCC(=O)N(Cc2ccc(C(C)C)cc2)C2CCS(=O)(=O)C2)cc1 (configuration not stated),.,?,.,13,-26%[46.1 µM],.
O=C(CCc1ccccc1)Nc1ccccc1C(=O)NCc1ccco1,?,-2%,13µM*,33,?,-14%
CC(C)[C@@H]1NC(=O)[C@@H]2CSCCS(=O)(=O)N2C1=O,.,.,.,6,?,.
SMILES,Pf growth 48h,MARV entry inh,Pf growth 96h,HCMV antiviral,LASV entry inh,HCV inhibitor
COc1ccc(CCNCC(O)COc2cccc(Br)c2)cc1 (configuration not stated),19%,?,9%,-33,-17%,-17%
NC(Cc1ccc(C(F)(F)F)cc1)c1csc(NC(=O)Nc2ccccc2Oc2ccccc2)n1 (configuration not stated),.,.,.,-102*,.,.
COc1ccc(NC(=O)c2cccc(Cn3cc(Br)cn3)c2)cn1,?,-24%,31%,-23,-13%,?
Cc1c(Cc2ccc3c(c2)OCO3)sc(NC(=O)c2ccc3ccccc3c2)c1C(N)=O,13%,0%,22%,25,-9%,?
COc1cc2c(cc1NC(=O)CN(C)Cc1ccc(OC)c(OC)c1)oc1ccccc12,9.3µM*,1%,7.4µM*,-30,.,3.5µM*
CC1CCN(CCOCCOc2ccc(Cl)cc2Br)CC1,?,?,6.6µM*,9,?,22µM*
CCn1c(-c2cc(-c3ccc(C)c(C)c3)nc3ccccc23)n[nH]c1=S,4.1µM*,.,3.7µM*,.,.,.
COCC1CCN(C(=O)C2CCC(=O)N(Cc3cccc(F)c3)C2)CC1 (configuration not stated),-20%,-4%,12%,-4,2%,2%
CSc1nc2sc3c(c2c(=O)[nH]1)CC[C@@H](C)C3,.,23%,.,.,.,.
C/C=C(\C)C(=O)Nc1cccc(C2=NOC3(C2)C[C@@H](C(N)=O)N(C(=O)c2ccccc2C(=O)c2ccccc2)C3)c1 (some centres not stated),?,.,?,-8,.,3%[8.37 µM]
COc1ccc(-c2cc3ccccc3oc2=O)cc1NC(=O)c1ccc(Br)o1,17%,?,-2%,-26,8%,16%
O=C(c1ccc(Cl)c(S(=O)(=O)Nc2ccccc2C(=O)N2CCc3ccccc3C2)c1)N1CCc2ccccc2C1,10µM*,?,?,29,?,?
COc1ccc(CN(C)CC2CCCN(CCc3ccc(F)cc3)C2)cc1OC (configuration not stated),?,.,4.7µM*,0,.,?
COc1ccc(S(=O)(=O)N2CCOCC2)cc1NC(=O)Cc1sc(C)nc1-c1ccc(F)cc1,?,19%,?,-23,?,-26%
O=C(CC1CCCCC1)N1CCCC(c2nc(-c3ccc(S(=O)(=O)N4CCCC4)cc3)no2)C1 (configuration not stated),.,-26%,?,-71*,-24%,?
O=c1c2ccc(Cl)cc2nc2n1CC/C2=C\c1cccc(O)c1,13µM*,4%[46.1 µM],?,52,-16%[46.1 µM],-11%
Cc1ccc(NC(=O)CN2CCCC2c2cccs2)cc1S(=O)(=O)N1CCCCC1 (configuration not stated),9.3µM*,.,?,-63*,.,7.9µM*
COc1ccc(-c2noc(-c3ccc(NC4CCCCC4)c([N+](=O)[O-])c3)n2)cc1,.,-9%[46.1 µM],.,5,19%[46.1 µM],.
CC(C)C(=O)NC(Nc1cc(C(F)(F)F)ccc1Cl)C(Cl)(Cl)Cl (configuration not stated),?,-15%,13µM*,-2,?,4%
O=C(CN1C(=O)NC(Cc2c[nH]c3ccccc23)C1=O)Nc1cccc(S(=O)(=O)N2CCCC2)c1 (configuration not stated),-10%,-22%,-158%[5.75 µM],53,-8%,?
COc1ccc(Nc2cc3c(cn2)cc(-c2cccc(C(F)(F)F)c2)n3C)cc1,.,.,.,-17,.,.
CCOc1ccccc1OCCCC(=O)Nc1cccc(S(=O)(=O)N2CCOCC2)c1,13µM*,.,?,-10,.,?
O=C(CN1CCN(Cc2ccc(F)cc2Cl)C1=O)NCCc1ccccc1,.,.,?,38,.,-7%
